Experiment: blood-stage malaria parasite viability loss – strain 3D7, DAPI fluorescence, 100 nL, primary screen (AID 1184);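 note: parasites grown inside human red blood cells in medium with human serum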
Settings: P. falciparum 3D7 growth, 3 d, higher = more signal

**Q.** For C=CCN1C(=O)[C@@]2(Cc3ccccc31)N=C(c1ccc(OCCCO)cc1)O[C@H]2c1ccccc1, which z-score is on record?
**A.** -1.16

**Q.** With CC(C)C(O)C1C=CC2C(=O)N(c3ccccc3)C(=O)C2N1Nc1ccc([N+](=O)[O-])cc1 (stereo unspecified) as the compound, how does the z-score read?
**A.** 0.935

**Q.** Which z-score does the source give for COC(=O)[C@H](Cc1ccccc1)N[C@@H](/C=C/C1CC1)[C@H](O)Cc1ccccc1 here?
**A.** -0.986

**Q.** With O=C1O[C@H](c2ccccc2)[C@H](c2ccccc2)N2[C@H]1[C@@H](C(=O)N1CCCCCCC1)[C@]1(C(=O)Nc3ccc(C#CC4=CCCCC4)cc31)[C@H]2c1ccc(OCCO)cc1 as the compound, how does the z-score read?
**A.** -2.33

**Q.** Which z-score does the source give for CCOC(=O)C[C@H]1[C@H](OC(=O)c2ccc(C(=O)c3ccccc3)cc2)[C@@H](NC(=O)c2ccccc2)c2cc(OCCCO)ccc2N1C(=O)Cc1ccc(OC)cc1 here?
**A.** 0.4

**Q.** With COc1ccc([Si](C)(C)[C@H]2[C@H](CCO)O[C@@]3(C(=O)N(Cc4ccc(N(C=O)c5ccccc5)cc4)c4ccccc43)[C@@H]2C)cc1 as the compound, how does the z-score read?
**A.** -1.93

**Q.** For CC(C)c1ccc(NN2C(C(O)c3ccc(B(O)O)cc3)C=CC3C(=O)N(c4ccccc4)C(=O)C32)cc1 (stereo unspecified), which z-score is on record?
**A.** 0.101

**Q.** Which z-score does the source give for COc1ccc(CCNC(=O)[C@@]2(Sc3ccc(C)cc3)CC(=O)N(C3Cc4ccccc4C3)[C@@H]2c2ccc(CO)cc2I)cc1 here?
**A.** -0.725

**Q.** Which z-score does the source give for COCCOC(=O)N1C(=O)[C@@]2(c3ccccc31)[C@H](c1ccc(O)cc1)N1[C@H](c3ccccc3)[C@H](c3ccccc3)OC(=O)[C@H]1[C@@H]2C(=O)Nc1nc2ccccc2s1 here?
**A.** 0.194

**Q.** For C=C(C(=O)CC[C@@H](OC(=O)c1cccnc1)c1ccccc1OCCO)C(C)C, which z-score is on record?
**A.** -2.27

**Q.** With NCCCCCNC(=O)[C@@H]1C[C@@H]2C(=O)N[C@@H](Cc3ccccc3)C(=O)N2[C@@H]1c1ccc(O)cc1 as the compound, how does the z-score read?
**A.** 1.35

**Q.** Which z-score does the source give for CCCCCCc1nc(-c2ccc(OC)nc2)cc2c1[Si](C(C)C)(C(C)C)O[C@H]2c1ccccc1 here?
**A.** -0.421

**Q.** Which z-score does the source give for C[N+](C)(C)CCCCNC(=O)[C@@H]1C[C@@H]2C(=O)N[C@@H](Cc3ccccc3)C(=O)N2[C@@H]1c1cccc(OCCO)c1 here?
**A.** -0.421

**Q.** With COc1cc2c(cc1O)C(c1cccs1)N(C)CC2 (stereo unspecified) as the compound, how does the z-score read?
**A.** -1.12

**Q.** Which z-score does the source give for C[C@@]1([C@@H](NC(=O)c2ccc(-c3ccccc3)cc2)c2ccc(Cl)cc2)C[C@H]1C1CCCCC1 here?
**A.** -0.311

**Q.** Which z-score does the source give for Cc1ccc(S[C@]2(C(=O)O)CC(=O)N(C(C)C)[C@@H]2c2ccc(CO)cc2I)cc1 here?
**A.** 0.14

**Q.** For CN1C(=O)C2C=CC(C(O)C3CC=CCC3)N(N(c3ccccc3)c3ccccc3)C2C1=O (stereo unspecified), which z-score is on record?
**A.** -0.201

**Q.** Which z-score does the source give for O=C1NC(=O)C2C1C=CC(C(O)c1cccs1)N2Nc1ccc(Cl)cc1Cl (stereo unspecified) here?
**A.** -0.335

**Q.** For C=CCC(OC(C)=O)[C@@H]1[C@@H](N(Cc2ccc(-c3ccccc3)cc2)C(=O)Cc2ccc(OC)cc2)c2cc(OCCCO)ccc2N1C(=O)Cc1ccc2ccccc2c1 (stereo partly specified), which z-score is on record?
**A.** -0.874

**Q.** With CC(C)C[C@@H]1NC(=O)[C@@H]2C[C@H](C(=O)NCc3ccc(F)cc3)[C@H](c3cccc(OCCO)c3)N2C1=O as the compound, how does the z-score read?
**A.** 0.124

**Q.** For C=CCC(OC(C)=O)[C@@H]1[C@@H](N(Cc2ccc(-c3ccccc3)cc2)C(=O)c2cccc3ccccc23)c2cc(OCCCO)ccc2N1C(=O)c1ccc(-c2ccccc2)cc1 (stereo partly specified), which z-score is on record?
**A.** -2.81

**Q.** For CCCC[C@H]1OB(O)C[C@H]2C1=C(COC)Cn1c(=O)n(-c3ccccc3)c(=O)n12, which z-score is on record?
**A.** -1.29

**Q.** Which z-score does the source give for O=C1NC(=O)C2C1C=CC(C(O)c1cc(C(F)(F)F)cc(C(F)(F)F)c1)N2Nc1ccccn1 (stereo unspecified) here?
**A.** -0.352

**Q.** With CC1CC/C=C\[C@H]2OC34C=CCN(Cc5ccccc5)C(=O)[C@H]3N(CCCO)C(=O)[C@@H]4C2C(=O)O1 (stereo partly specified) as the compound, how does the z-score read?
**A.** 0.295

**Q.** With C=C(CC1([C@@H](NP(=O)(c2ccccc2)c2ccccc2)[C@H]2C[C@@H]2CCCC)CC1)c1ccccc1 as the compound, how does the z-score read?
**A.** -0.548

**Q.** For CC(C)N1C(=O)c2ccccc2[C@](C)(C(=O)NCCN2CCOCC2)[C@@H]1c1ccc(CO)cc1, which z-score is on record?
**A.** 0.437

**Q.** With [N-]=[N+]=NCc1ccccc1[C@@H]1OC(c2ccc(OCCCO)cc2)=N[C@]1(Cc1ccccc1)C(=O)NCC(O)CO (stereo partly specified) as the compound, how does the z-score read?
**A.** -2.06

**Q.** With Cc1ccc(S[C@]2(C(=O)NCCCN(C)C)CC(=O)N(Cc3ccccc3C(F)(F)F)[C@@H]2c2ccc(CO)cc2)cc1 as the compound, how does the z-score read?
**A.** -1.02

**Q.** With [N-]=[N+]=Nc1ccccc1[C@@H]1OC(c2ccc(OCCCO)cc2)=N[C@]1(Cc1ccccc1)C(=O)N1CCOCC1 as the compound, how does the z-score read?
**A.** -2.32

**Q.** With Cc1nc2cc(Br)ccc2c(=O)o1 as the compound, how does the z-score read?
**A.** -0.973

**Q.** Which z-score does the source give for CC1CC/C=C\[C@H]2OC34C=CCN(C(C)(C)C)C(=O)[C@H]3N(C(C)CO)C(=O)[C@@H]4C2C(=O)O1 (stereo partly specified) here?
**A.** 0.0549

**Q.** For C=CCOC(=O)[C@@H]1[C@H]2C(=O)O[C@H](c3ccccc3)[C@H](c3ccccc3)N2[C@H](c2ccc(OCCOC(=O)[C@H]3C[C@H]4C(=O)N5CCC[C@H]5C(=O)N4[C@H]3c3ccc(O)cc3)cc2)[C@@]12C(=O)Nc1ccc(I)cc12, which z-score is on record?
**A.** -1.56

**Q.** For C=C(/C(=C/C[C@H](OC(C)=O)c1ccccc1OCCO)c1cnc2ccccc2c1)C(C)C, which z-score is on record?
**A.** -2.76

**Q.** Which z-score does the source give for CCCCN1CC=CC23O[C@@H]4C=CCCOC(=O)C4[C@H]2C(=O)N(CCCCCCO)[C@@H]3C1=O (stereo partly specified) here?
**A.** -0.35

**Q.** With COc1ccc(C#Cc2ccc3c(c2)[C@]2(C(=O)N3)[C@H](C(=O)NC[C@H](O)c3ccccc3)[C@H]3C(=O)O[C@H](c4ccccc4)[C@H](c4ccccc4)N3[C@@H]2c2ccc(O)cc2)cc1 as the compound, how does the z-score read?
**A.** -0.0029

**Q.** With O=C(c1ccccc1)N1C(=O)[C@]2(COC(c3ccc(OCCCO)cc3)=N2)Cc2ccccc21 as the compound, how does the z-score read?
**A.** -2.14

From PubChem BioAssay
